Here are results for 4 compounds from PubChem BioAssay (NCATS).

SMILES strings stand for the structures. Inconclusive results are not listed. Calls of active or inactive are those of the source. Unless noted, calls follow the shape of the dose curve; as a rule, active = well fitted curve in the direction sought with a large enough effect; inconclusive = small, poorly fitted or top-dose-only effect, or another doubt; inactive = no such curve, though single readings can be large; an effect the other way counts as inactive or inconclusive.

Test [1] has as its target Glucocorticoid receptor (Homo sapiens) (UniProt P04150). In words: GR-GFP Redistribution (AID 450;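 active = compounds whose dose series gives a full or clear partial fitted curve of increased nuclear translocation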; also: potency is read from the fitted curve at half-maximal effect). The following applies: U2OS GR-GFP nuclear translocation, laser cytometry, 2 h.
The target of test [2] is Mitogen-activated protein kinase 10 (Mus musculus) (UniProt Q61831). In words: JNK3 AlphaScreen Assay (AID 530; active = well fitted curve in either direction with a large enough effect, not every such curve was filed as active;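 also: kinase came from lysate of stimulated human HepG2 cells; signal reports phosphorylation of biotinylated GST-cJun 1-79 at Ser73 with 10 µM ATP; % is scaled to controls: 0 for no effect and ±100 for the full control effect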). The following applies: JNK3 lysate, c-Jun phosphorylation; series mostly up to 57.1 µM. In short, it runs like this: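 Inhibitors reduce antibody binding to phosphorylated biotin-cJun, lowering AlphaScreen luminescence. Lysates from HepG2 cells pre-activated by IL-1beta plus TNF-alpha supplied JNK3; compounds were titrated.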
(In general: In Alpha technology, singlet oxygen from a donor bead excites a nearby acceptor bead.)

The target of test [3] is 3',5'-cyclic-AMP phosphodiesterase 4B (Homo sapiens) (UniProt Q07343). In words: qHTS Assay for Inhibitors of PDE-IV (AID 607; active = well fitted activation curve with a large enough effect in the main read-out, with a control signal flat, not every such curve was filed as active; also: % of control where 0% means no effect). The following applies: HEK293 ACTOne CNG channel cells, membrane potential fluorescence; series mostly up to 22.9 µM. The essentials: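 ACTOne HEK293 cells carry a modified cAMP-gated CNG channel and express endogenous PDE4; plated 1000 cells/well, compounds up to 22.9 uM final. Membrane-potential dye fluorescence (ex 535/em 590) was read; parental cells received 10 uM forskolin + 100 uM RO 20-1724.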
Sequence of 3',5'-cyclic-AMP phosphodiesterase 4B (Homo sapiens) (Q07343 whole entry, looked up): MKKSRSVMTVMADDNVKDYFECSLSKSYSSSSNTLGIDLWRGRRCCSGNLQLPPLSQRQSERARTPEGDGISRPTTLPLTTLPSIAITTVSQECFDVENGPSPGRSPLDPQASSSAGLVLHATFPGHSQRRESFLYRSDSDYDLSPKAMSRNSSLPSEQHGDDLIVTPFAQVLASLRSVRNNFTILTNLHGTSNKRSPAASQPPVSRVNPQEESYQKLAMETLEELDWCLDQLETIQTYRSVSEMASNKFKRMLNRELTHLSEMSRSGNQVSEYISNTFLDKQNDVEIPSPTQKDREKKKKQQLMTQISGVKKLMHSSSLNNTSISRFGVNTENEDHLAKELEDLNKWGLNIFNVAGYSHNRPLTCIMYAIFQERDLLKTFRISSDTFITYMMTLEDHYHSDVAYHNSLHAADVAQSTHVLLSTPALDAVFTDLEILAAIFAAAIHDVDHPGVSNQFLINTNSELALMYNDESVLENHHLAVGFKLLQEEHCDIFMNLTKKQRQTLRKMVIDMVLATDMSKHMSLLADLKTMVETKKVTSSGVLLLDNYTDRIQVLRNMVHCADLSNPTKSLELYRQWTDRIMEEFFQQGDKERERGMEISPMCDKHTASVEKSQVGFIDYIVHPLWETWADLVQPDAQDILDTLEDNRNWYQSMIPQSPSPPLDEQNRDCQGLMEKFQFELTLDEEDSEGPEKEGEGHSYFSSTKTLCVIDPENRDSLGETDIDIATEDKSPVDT
For orientation: qHTS replaces the single test concentration by a dilution series.

Test [4] has as its target Ubiquitin carboxyl-terminal hydrolase 1 (Homo sapiens) (UniProt O94782). The experiment in a line: Inhibitors of USP1/UAF1: Pilot qHTS (AID 504865).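 Also: rhodamine fluorescence freed from ubiquitin-rhodamine substrate followed over time; top concentration of the series differs between compounds; % is scaled to controls: 0 for no effect and ±100 for the full control effect; nearly all actives have a fitted effect of over 35% in size.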 Particulars: purified USP1/UAF1, Ub-rhodamine cleavage fluorescence; series mostly up to 114 µM. The essentials:
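Enzyme-free wells gave the negative control, while test wells held 1nM USP1/UAF1 preincubated with compound for 15 min at room temperature. Ub-Rho at 150nM final started the reaction, and fluorescence at 480/540 nm was recorded kinetically.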

Test [5] has as its target DNA dC->dU-editing enzyme APOBEC-3G (Homo sapiens) (UniProt Q9HC16). In words: qHTS for inhibitors of Vif-A3G interactions: Validation (AID 588379). Also: 0% is about no effect. Particulars: Vif-A3G protein interaction assay; series mostly up to 46.1 µM. The essentials: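 HeLa cells stably expressing Vif and A3G-eYFP, 700 cells/well, incubated overnight at 37 deg C, then exposed to compound overnight at 37 deg C. Inhibition of Vif-mediated degradation read as increased yellow fluorescence (Ex 488/Em 500-530) by laser-scanning cytometry.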

Test [6] concerns Zika virus NS2B-NS3 protease. The experiment in a line: Primary screen GU AMC qHTS for Zika virus inhibitors (AID 1347154).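 Also: 0% = no-inhibitor control and -100% = no-enzyme control; nearly all actives have a fitted effect of over 70% in size.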 Particulars: Zika NS2B-NS3 unlinked protease, AMC fluorogenic substrate; series mostly up to 54.1 µM. The essentials: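 Unlinked Zika NS2B hydrophilic domain/NS3 protease domain noncovalent complex (25 nM final) in 10 mM Tris-HCl pH 8.0, 0.01% Tween 20, with AMC peptide substrate. Fluorescence (ex 340, em 450 nm) change over 15 min, room temperature; percent inhibition fitted to 4-parameter Hill equation.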

Test [7] in a line: Primary qHTS for small molecule stabilizers of the endoplasmic reticulum resident proteome: Secreted ER Calcium Modulated Protein (SERCaMP) assay (AID 1508630). Also: % is scaled to controls: 0 for no effect and ±100 for the full control effect. Particulars: SH-SY5Y GLuc-SERCaMP (Gaussia luciferase released on ER calcium loss) secretion, thapsigargin, luminescence; series mostly up to 38.4 µM. In short, it runs like this:
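GLuc-SERCaMP-expressing SH-SY5Y cells, pretreated 16 h with compound, are challenged with thapsigargin to empty ER calcium stores; after 4 h, coelenterazine is added directly to the medium and luminescence is imaged.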

Test [8] is described as follows: NCATS anti-infectives library activity on HEK293 viability as a counter-qHTS vs the C. elegans viability qHTS (AID 1745854). Also: % is scaled to controls: 0 for no effect and ±100 for the full control effect. Particulars: HEK293 viability counter-screen; series mostly up to 41.8 µM. In short, it runs like this: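 Compounds were acoustically plated (several concentrations, 1:5, final up to 41.7 uM), then 1500 HEK293 cells added per well and incubated 24 hr at 37C, 5% CO2. CellTiter-Glo was added and luminescence read after 10 min.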

Test [9] can be described thus: AP1 Signaling Pathway (AID 357; active = well fitted curve in either direction with a large enough effect, not every such curve was filed as active; also: % is scaled to controls: 0 for no effect and ±100 for the full control effect). Particulars: ME-180 AP-1-bla reporter, EGF-induced, beta-lactamase ratio, 5 h; at 38 µM (top of the series). The essentials: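 ME-180 cells with beta-lactamase reporter under AP-1 response element, stimulated with EC50 EGF; compounds tested in titration series, 5 h at 37 °C. CCF4 substrate added 2.5 h at room temperature; 460/530 nm emission ratio gave %activity and AC50.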

The target in test [10] is Cytochrome P450 1A2 (Homo sapiens) (UniProt P05177). In words: p450-cyp1a2 (AID 410; calls by dose curve;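 also: -100% = full effect of reference inhibitor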). Particulars: recombinant CYP1A2, luciferin-ME demethylation, luminescence; series mostly up to 57 µM. In short, it runs like this: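 Luminescent readout of luciferin formed from Luciferin-ME by human CYP1A2; data normalized against complete inhibition by 57 uM furafylline. Enzyme 20nM, substrate 100uM at Km, 100mM KPO4 buffer, 60 min reaction at room temperature.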
Sequence of Cytochrome P450 1A2 (Homo sapiens) (P05177 whole entry, looked up): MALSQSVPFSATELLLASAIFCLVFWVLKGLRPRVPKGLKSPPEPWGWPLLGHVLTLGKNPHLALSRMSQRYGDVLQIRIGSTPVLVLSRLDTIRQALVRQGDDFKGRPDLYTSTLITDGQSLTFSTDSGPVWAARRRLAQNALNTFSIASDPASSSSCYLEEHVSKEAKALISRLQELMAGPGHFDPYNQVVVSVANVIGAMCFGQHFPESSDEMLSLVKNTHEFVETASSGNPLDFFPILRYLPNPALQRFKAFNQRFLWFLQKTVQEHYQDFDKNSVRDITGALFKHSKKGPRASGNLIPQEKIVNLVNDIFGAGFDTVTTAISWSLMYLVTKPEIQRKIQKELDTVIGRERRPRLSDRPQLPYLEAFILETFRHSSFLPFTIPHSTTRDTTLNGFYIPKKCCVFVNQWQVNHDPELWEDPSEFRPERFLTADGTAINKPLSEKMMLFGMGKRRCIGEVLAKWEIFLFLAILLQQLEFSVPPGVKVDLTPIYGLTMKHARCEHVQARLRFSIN

The nature of test [11]: NFAT Signaling Pathway (AID 444; active = well fitted curve in either direction with a large enough effect, not every such curve was filed as active). Particulars: Jurkat NFAT-bla M1, carbachol, beta-lactamase ratio, 5 h; at 38 µM (top of the series). The essentials: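 Jurkat cells carrying an NFAT-driven β-lactamase reporter and co-transfected muscarinic M1 receptor were treated with compound plus carbachol (1 uM final, an EC50 level) for 5 h at 37 °C. CCF4 loading followed for 1 h at RT; 460/530 nm ratio gave %activity.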

A short description of test [12]: Stat Signaling Pathway (AID 446; active = well fitted curve in either direction with a large enough effect, not every such curve was filed as active). Particulars: ME-180 SIE beta-lactamase reporter, IL-6 stimulated, 5 h; at 38 µM (top of the series). In short, it runs like this: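 ME-180 SIE-bla cells; overnight plating; cpd + IL-6 40 pM, 5 h, 37 C; LiveBLAzer 2.5 h RT; 460/530 nm emission ratio. Normalized to 300 pM IL-6 and 125 nM JAK inhibitor controls.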
Test [13] has as its target Glucocorticoid receptor (Homo sapiens) (UniProt P04150). The experiment in a line: GR-EFC Redistribution (AID 451; calls by dose curve; also: potency is read from the fitted curve at half-maximal effect). The following applies: CHO-K1 GR-EFC translocation, beta-gal luminescence, 2 h. The essentials: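 CHO-K1 cells stably expressing nuclear-localized β-gal enzyme acceptor and GR fused C-terminally to the enzyme donor fragment; ligand-driven nuclear translocation restores β-gal by complementation. Compounds titrated up to 46 uM final, 2 h at 37 °C; luminescence read.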

Test [14] addresses Guanine nucleotide-binding protein G(i) subunit alpha-1 (Homo sapiens) (UniProt P63096). In words: qHTS Assay for Inhibitors of RGS12 GoLoco Motif Activity (Green Fluorophore) (AID 879).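 Also: 0% = labeled peptide with Gαi1 and full inhibition = labeled peptide alone without protein; negative values mean loss of peptide binding seen as reduced polarization.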 The following applies: Galphai1/FITC-RGS12 GoLoco peptide, fluorescence polarization; series mostly up to 57.1 µM. In short, it runs like this: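 Fluorescence polarization assay: 50 nM Gαi1 with 10 nM FITC-labeled RGS12 GoLoco peptide in 10 mM Tris pH 7.5, 150 mM NaCl, 0.1 mM GDP, 0.05% NP40, 10 min at room temperature with compound.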

The target in test [15] is Cytochrome P450 2C9 (Homo sapiens) (UniProt P11712). In words: qHTS Assay for Inhibitors and Substrates of Cytochrome P450 2C9 (AID 883). Also: potency is read from the fitted curve at half-maximal effect; nearly all actives have a fitted effect of over 60% in size. Particulars: recombinant CYP2C9, luciferin-H luminescence, 60 min; series mostly up to 57.1 µM. In short, it runs like this: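 Human CYP2C9 (10nM) hydroxylated Luciferin-H (100uM, at its KM) to luciferin in 25mM KPO4. Compound was preincubated 10 min at 37C, then NADPH regeneration started a 60 min reaction at 37C. Luminescence was read after detection reagent, normalized to 57uM sulphaphenazole.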
Sequence of Cytochrome P450 2C9 (Homo sapiens) (P11712 whole entry, looked up): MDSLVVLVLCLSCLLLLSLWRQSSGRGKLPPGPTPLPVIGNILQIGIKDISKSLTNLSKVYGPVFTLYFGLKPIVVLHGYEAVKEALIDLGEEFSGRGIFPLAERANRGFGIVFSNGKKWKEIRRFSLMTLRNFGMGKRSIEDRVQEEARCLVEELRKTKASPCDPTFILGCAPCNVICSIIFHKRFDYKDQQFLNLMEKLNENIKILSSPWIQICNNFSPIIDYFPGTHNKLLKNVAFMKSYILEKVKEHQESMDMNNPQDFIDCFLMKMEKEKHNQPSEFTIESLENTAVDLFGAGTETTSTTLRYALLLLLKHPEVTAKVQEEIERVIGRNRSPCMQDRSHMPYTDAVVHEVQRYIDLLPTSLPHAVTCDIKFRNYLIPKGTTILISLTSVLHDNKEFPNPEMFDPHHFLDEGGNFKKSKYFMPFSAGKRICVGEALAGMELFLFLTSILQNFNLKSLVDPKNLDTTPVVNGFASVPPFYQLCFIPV

Test [16] concerns the target Muscarinic acetylcholine receptor M1 (Rattus norvegicus) (UniProt P08482). The experiment in a line: qHTS Assay for Antagonists of Acetylcholine Muscarinic M1 Receptor: Kinetic Measurement of Intracellular Calcium Response (AID 943).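 Also: Fluo-4 calcium signal as peak divided by basal fluorescence over 4 min; nearly all actives have a fitted effect of over 75% in size.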 Particulars: M1-expressing cells, kinetic intracellular calcium fluorescence; series mostly up to 35.3 µM. The essentials: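 Rat M1-CHO cells, 2000/well, overnight → Fluo-4 no-wash dye with probenecid, 1 h 37C → compound 10 min, room temp → basal read 6 s → carbachol EC80 (100 nM) → 4 min kinetic read; peak/basal.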

Test [17] concerns the target Pyruvate kinase (Leishmania mexicana) (UniProt Q27686). In words: qHTS Validation Assay for Inhibitors of Leishmania Mexicana Pyruvate Kinase (AID 945).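 Also: 0% = DMSO only neutral control wells.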 Particulars: purified L. mexicana pyruvate kinase, enzyme activity, E451W mutant enzyme; series mostly up to 57.5 µM. The essentials: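 Read-out: luminescence from PKLight stop/detection reagent, data normalized to DMSO. Reaction: 0.2 nM E451W LmPYK, 0.5 mM PEP, 0.1 mM ADP, pH 7.2, 1 h room temperature.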

Test [18] concerns the target Pyruvate kinase PKM (Homo sapiens) (UniProt P14618). The experiment in a line: qHTS Assay for Activators of Human Muscle Pyruvate Kinase (AID 954; active = well fitted curve in the direction sought with a large enough effect, not every such curve was filed as active;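 also: 0% = uninhibited enzyme and -100% = no enzyme or full thiadiazolimine inhibition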). Particulars: purified human muscle pyruvate kinase, luciferase-coupled luminescence, 1 h; series mostly up to 57.5 µM. In short, it runs like this: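 Luminescence from a luciferase ATP-detection/stop reagent reported PKM2 activity. Reactions contained 0.1 nM purified human enzyme, 0.5 mM PEP, 0.1 mM ADP and 7 mM MgCl2 at pH 7.2, run 1 h at RT.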

Test [19] addresses Alpha-galactosidase A (Homo sapiens) (UniProt P06280). The experiment in a line: Counterscreen for Glucocerebrosidase Inhibitors: qHTS Assay for Human alpha-Galactosidase at pH 4.5 (AID 992). Also: 0% is about no effect. The following applies: purified enzyme, fluorogenic substrate; series mostly up to 76.9 µM. The essentials: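 Enzyme at 2 nM final was combined with compound (0.7 nM to 77 uM) and 80 uM 4-methylumbelliferyl alpha-D-galactopyranoside in 50 mM citric acid, 0.005% Tween-20, pH 4.5. After 20 min at room temperature, fluorescence was read (Ex 365/Em 440 nm); AC50 came from Hill fits.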
On the technique in general: Counterscreens check selectivity or assay interference.

Test [20] addresses alpha-glucosidase (Oryza sativa, rice) (UniProt Q653V4). In words: Counterscreen for Glucocerebrosidase Inhibitors: qHTS Assay for Rice alpha-Glucosidase at pH 5.0 (AID 997).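 Also: 0% = full activity with enzyme and -100% = basal without enzyme.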 The following applies: rice alpha-glucosidase enzyme activity; series mostly up to 76.9 µM. The essentials:
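Rice alpha-glucosidase (4 nM final) with 400 uM 4-methylumbelliferyl-alpha-D-glucopyranoside in citrate buffer pH 5.0, 20 min at room temperature, stopped at pH 10; fluorescence 365/440 nm, compounds 0.7 nM–77 uM, AC50 from Hill fits.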

Test [21] has as its target Glutathione peroxidase 1 (Homo sapiens) (UniProt P07203). In words: Primary qHTS Assay for Inhibitors of Recombinant Selenoprotein Glutathione Peroxidase 1 (GPX1) (AID 1845191). Also: % is scaled to controls: 0 for no effect and ±100 for the full control effect; nearly all actives have a fitted effect of over 65% in size. The following applies: recombinant GPX1, GR-coupled NADPH fluorescence, 15 min; series mostly up to 48.8 µM. The essentials: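 Recombinant GPX1 (10 nM final) was preincubated with compound for 30 min at room temperature, then reacted with 1 mM GSH, 0.5 mM CHP, 0.5 mM NADPH and 100 nM glutathione reductase; NADPH fluorescence (340/450 nm) was read at 0 and 15 min.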

Test [22] has as its target Phospholipid hydroperoxide glutathione peroxidase GPX4 (Homo sapiens) (UniProt P36969). In words: Primary qHTS Assay for Inhibitors of Recombinant Selenoprotein Glutathione Peroxidase 4 (GPX4) (AID 1845192). Also: nearly all actives have a fitted effect of over 65% in size. The following applies: recombinant GPX4, GR-coupled NADPH fluorescence, 15 min; series mostly up to 50 µM. The essentials: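 GR-coupled readout: 100 nM GR, 1 mM GSH, 0.5 mM NADPH; NADPH fluorescence (ex 340/em 450 nm) read at t=0 and after 15 min RT. GPX4 200 nM, preincubated 30 min with compound; substrate 0.5 mM CHP.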

Sequence of DNA dC->dU-editing enzyme APOBEC-3G (Homo sapiens) (Q9HC16 whole entry, looked up): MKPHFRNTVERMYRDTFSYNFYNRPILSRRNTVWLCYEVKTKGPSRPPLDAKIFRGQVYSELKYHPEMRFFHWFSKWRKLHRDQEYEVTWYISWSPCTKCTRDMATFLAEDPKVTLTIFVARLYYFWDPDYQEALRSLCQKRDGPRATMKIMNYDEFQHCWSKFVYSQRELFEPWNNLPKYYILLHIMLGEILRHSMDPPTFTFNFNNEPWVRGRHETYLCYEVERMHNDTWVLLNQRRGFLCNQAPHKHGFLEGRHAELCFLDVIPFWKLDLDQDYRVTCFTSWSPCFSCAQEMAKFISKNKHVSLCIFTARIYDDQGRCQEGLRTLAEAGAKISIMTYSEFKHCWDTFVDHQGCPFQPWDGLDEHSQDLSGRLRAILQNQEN
Sequence of Glucocorticoid receptor (Homo sapiens) (P04150 whole entry, looked up, the tested form may be a part): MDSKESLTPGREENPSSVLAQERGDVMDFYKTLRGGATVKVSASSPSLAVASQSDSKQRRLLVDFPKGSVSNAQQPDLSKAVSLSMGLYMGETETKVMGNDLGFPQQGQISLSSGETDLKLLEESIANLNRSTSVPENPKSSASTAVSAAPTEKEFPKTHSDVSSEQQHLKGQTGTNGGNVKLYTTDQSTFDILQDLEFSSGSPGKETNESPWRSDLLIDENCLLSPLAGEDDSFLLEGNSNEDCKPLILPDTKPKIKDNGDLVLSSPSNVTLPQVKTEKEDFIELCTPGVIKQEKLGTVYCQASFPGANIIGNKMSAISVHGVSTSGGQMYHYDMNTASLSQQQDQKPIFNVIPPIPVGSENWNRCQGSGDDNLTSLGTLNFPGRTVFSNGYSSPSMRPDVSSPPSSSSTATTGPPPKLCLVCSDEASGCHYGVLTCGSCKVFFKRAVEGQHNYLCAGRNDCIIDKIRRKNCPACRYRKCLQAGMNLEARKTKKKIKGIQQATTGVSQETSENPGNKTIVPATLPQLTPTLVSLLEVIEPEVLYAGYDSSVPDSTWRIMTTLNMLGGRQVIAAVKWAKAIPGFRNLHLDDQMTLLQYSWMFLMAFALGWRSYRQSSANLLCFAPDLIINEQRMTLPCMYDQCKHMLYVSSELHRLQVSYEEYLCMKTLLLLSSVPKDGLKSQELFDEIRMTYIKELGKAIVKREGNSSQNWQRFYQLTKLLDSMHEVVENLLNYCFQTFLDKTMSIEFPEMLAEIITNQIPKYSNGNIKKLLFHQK
Sequence of Glutathione peroxidase 1 (Homo sapiens) (P07203 whole entry, looked up): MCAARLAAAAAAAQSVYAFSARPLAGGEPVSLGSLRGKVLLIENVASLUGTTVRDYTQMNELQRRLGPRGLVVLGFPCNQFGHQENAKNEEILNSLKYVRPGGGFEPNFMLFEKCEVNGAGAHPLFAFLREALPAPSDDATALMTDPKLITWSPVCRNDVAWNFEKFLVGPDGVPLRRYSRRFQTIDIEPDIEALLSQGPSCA
Sequence of Muscarinic acetylcholine receptor M1 (Rattus norvegicus) (P08482 whole entry, looked up): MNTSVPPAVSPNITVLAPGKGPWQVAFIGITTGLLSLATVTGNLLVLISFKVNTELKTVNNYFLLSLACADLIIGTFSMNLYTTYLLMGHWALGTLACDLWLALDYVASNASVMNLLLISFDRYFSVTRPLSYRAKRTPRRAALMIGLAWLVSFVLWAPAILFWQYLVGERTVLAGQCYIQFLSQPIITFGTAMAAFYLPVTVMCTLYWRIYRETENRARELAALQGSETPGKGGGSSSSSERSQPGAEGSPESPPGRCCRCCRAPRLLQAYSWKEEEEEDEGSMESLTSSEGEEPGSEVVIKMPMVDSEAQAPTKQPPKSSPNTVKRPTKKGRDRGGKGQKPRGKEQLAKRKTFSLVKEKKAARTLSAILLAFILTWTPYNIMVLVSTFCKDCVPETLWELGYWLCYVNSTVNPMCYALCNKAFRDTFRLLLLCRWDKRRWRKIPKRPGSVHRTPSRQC
Sequence of Phospholipid hydroperoxide glutathione peroxidase GPX4 (Homo sapiens) (P36969 whole entry, looked up): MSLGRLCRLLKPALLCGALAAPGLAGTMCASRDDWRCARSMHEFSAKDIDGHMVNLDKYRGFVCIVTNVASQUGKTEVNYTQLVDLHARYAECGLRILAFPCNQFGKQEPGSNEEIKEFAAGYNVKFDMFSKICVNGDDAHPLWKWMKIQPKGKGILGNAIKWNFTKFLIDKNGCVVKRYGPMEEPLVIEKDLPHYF
Sequence of Alpha-galactosidase A (Homo sapiens) (P06280 whole entry, looked up): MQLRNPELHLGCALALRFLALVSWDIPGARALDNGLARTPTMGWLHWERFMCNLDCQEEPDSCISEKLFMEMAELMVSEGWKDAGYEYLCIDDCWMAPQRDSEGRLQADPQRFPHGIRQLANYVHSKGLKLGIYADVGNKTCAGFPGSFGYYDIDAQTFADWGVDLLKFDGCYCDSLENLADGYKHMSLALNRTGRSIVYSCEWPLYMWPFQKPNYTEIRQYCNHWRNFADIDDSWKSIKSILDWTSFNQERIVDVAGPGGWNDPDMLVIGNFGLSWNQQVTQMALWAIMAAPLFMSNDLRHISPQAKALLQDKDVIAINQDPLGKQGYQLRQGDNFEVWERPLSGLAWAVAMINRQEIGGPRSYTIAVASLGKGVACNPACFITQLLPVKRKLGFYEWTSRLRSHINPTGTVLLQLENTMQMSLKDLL
Sequence of Pyruvate kinase PKM (Homo sapiens) (P14618 whole entry, looked up): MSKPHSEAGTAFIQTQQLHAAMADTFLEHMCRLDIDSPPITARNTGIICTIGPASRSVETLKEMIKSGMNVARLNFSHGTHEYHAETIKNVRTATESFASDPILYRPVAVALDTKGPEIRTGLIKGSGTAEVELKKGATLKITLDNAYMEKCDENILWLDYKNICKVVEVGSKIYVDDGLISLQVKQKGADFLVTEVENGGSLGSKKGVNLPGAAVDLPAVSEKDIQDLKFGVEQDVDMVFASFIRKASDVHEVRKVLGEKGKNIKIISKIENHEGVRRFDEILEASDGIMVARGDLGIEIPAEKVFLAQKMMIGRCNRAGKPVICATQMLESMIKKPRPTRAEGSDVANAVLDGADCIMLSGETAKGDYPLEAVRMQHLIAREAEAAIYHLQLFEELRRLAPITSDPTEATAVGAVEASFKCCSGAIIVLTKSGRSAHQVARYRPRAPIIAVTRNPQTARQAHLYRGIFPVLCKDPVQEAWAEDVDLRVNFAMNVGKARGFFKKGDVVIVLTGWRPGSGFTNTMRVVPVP

On to `O=C1CCc2c(ccc3ccccc23)O1`, for which the Potency in test [1] was > 46 µM (inactive). The Potency result in test [2], in [3], in test [4], in [5], in [6] and in test [7] was “inactive” each time. The compound was classed as inactive in test [8].

In the case of `N[C@H](CCC(=O)N[C@H](CSN=O)C(=O)NCC(=O)O)C(=O)O`, the activity change, negative = inhibition was -9.57% (inactive) in test [9] and 0.964% (inactive) in [11]. Moreover, the Potency result in test [10], in test [2], in test [3], in test [16], in test [17] and in [5] was “inactive” throughout. The Potency entry in test [6] and in test [7] was “inactive” in each case. Besides, the activity, negative = inhibition in [12] is 14.7% (inactive). For the same compound, the results for the Potency in [1], in test [13] and in [15] were > 46 µM (inactive), > 46 µM (inactive) and 5.01 µM (active), respectively. In addition, the call in test [14], in test [18], in [19] and in [20] was inactive.

As for `N[C@H](Cc1ccccc1)C(=O)O`, the Potency entry in test [6], in test [7], in [21] and in [22] was “inactive” throughout.

Turning to `COc1ccc2[nH]c(I)c(CCNC(C)=O)c2c1`, the results for the activity change, negative = inhibition in [9] and in test [11] were -7.67% (inactive) and -1.64% (inactive), respectively. Also, the activity, negative = inhibition in [12] was 3.36% (inactive). Moreover, the Potency in [1] and in test [13] was > 46 µM (inactive) in each case. In addition, the Potency entry in test [2], in test [3], in [5], in [6] and in test [7] was “inactive” throughout.
